{
  "source": "PubChem BioAssay (Tox21)",
  "note": "Results filed as inconclusive are left out. Where a call stands in place of a potency, no number is given. The source made the active and inactive calls. Calls follow the shape of the dose curve; as a rule, active = well fitted cell-killing curve with a large enough effect in the repeat runs; inconclusive = weak or mixed curves, or effect the other way; inactive = no such curve, though single readings can be large or run the other way. Potency is read from the fitted curve at half-maximal effect.",
  "data": [
    {"test": "qHTS assay for small molecule activators of the heat shock response signaling pathway - cell viability counter screen (AID 743209); also: nearly all actives have a fitted effect of over 50% in size", "details": "HSE-bla HeLa viability, CellTiter-Glo luminescence, 5 h; series mostly up to 62.6 µM", "text": "U.S. Tox21 Program National Center for Advancing Translational Sciences [NCATS] NIH Chemical Genomics Center [NCGC] U.S. Environmental Protection Agency [EPA] National Institutes of Environmental Health Sciences [NIEHS] National Toxicology Program [NTP] U.S. Food and Drug Administration [FDA] Tox21 Assay Overview: Various chemicals, environmental and physiological stress conditions may lead to the activation of heat shock response/ unfolded protein response (HSR/UPR). There are three heat shock transcription factors (HSFs) (HSF-1, -2, and -4) mediating transcriptional regulation of the human HSR. To identify the compounds that activate HSR signaling, HSE-bla HeLa cell line (Invitrogen, Carlsbad, CA, USA) containing a beta-lactamase reporter gene under the control of the heat shock response elements was used to screen Tox21 10K compound library. The cytotoxicity of the Tox21 compound library against the HSE-bla HeLa cell line was tested in parallel by measuring the cell viability using CellTiter-Glo assay (Promega, Madison, WI) in the same wells.\nTox21 Assay Protocol Summary: The CellSensor HSE-bla HeLa cells (Invitrogen, Carlsbad, CA, USA) were dispensed at 1500 cells/6uL/well into 1536-well black wall/clear bottom plates using a Multidrop combi (Thermo Fisher Scientific, Waltham, MA) dispenser. After the assay plates were incubated at 37 C and 5% CO2 overnight, 23 nL of compounds dissolved in DMSO, positive controls or DMSO only was transferred to the assay plate by a Pintool station (Kalypsys, San Diego, CA). The plates were incubated at 37 C for 5 h. After 1 uL of LiveBLAzerTM B/G FRET substrate was added using a Flying Reagent Dispenser (FRD, Beckman Coulter, Indianapolis, IN, USA), the plates were incubated at room temperature for 2.5 h, and fluorescence intensity was measured by an Envision plate reader (PerkinElmer, Shelton, CT). For cell viability readout that measures cytotoxicity, 3 ul/well of CellTiter-Glo reagent was added into the assay plates using a FRD. After 30 min incubation at room temperature, the luminescence intensity in the plates was measured using a ViewLux (PerkinElmer) plate reader.", "values": [
      {"smiles": "CCC1CCC(CCC(=O)O)C1", "note": "(stereo not given)", "Potency": "inactive"},
      {"smiles": "CC(C)c1ccc(C#N)cc1", "Potency": "inactive"},
      {"smiles": "CCCCCCC(O)CCOC(C)=O", "note": "(stereo not given)", "Potency": "inactive"},
      {"smiles": "CCOC(=O)Oc1ccc(CCNC(=O)[C@H](CCSC)NC(C)=O)cc1OC(=O)OCC", "Potency": "inactive"},
      {"smiles": "CCCCOC(=O)CCCCC(=O)OCCCC", "Potency": "inactive"},
      {"smiles": "COc1cc(NCc2ccc3nc(N)nc(N)c3c2C)cc(OC)c1OC", "Potency": "inactive"},
      {"smiles": "CCC(CO)(CO)[N+](=O)[O-]", "Potency": "inactive"},
      {"smiles": "Cc1ccc(N(CCO)CCO)cc1", "Potency": "inactive"},
      {"smiles": "Cc1oc(=O)oc1COC(=O)[C@@H]1N2C(=O)[C@@H](NC(=O)[C@H](N)c3ccccc3)[C@H]2SC1(C)C", "Potency": "inactive"},
      {"smiles": "CCCCCCCCCCCSCC(=O)O", "Potency": "49 µM (active)"},
      {"smiles": "CCN(CC)c1cccc(O)c1", "Potency": "inactive"},
      {"smiles": "CC(=O)NNC(C)=O", "Potency": "inactive"},
      {"smiles": "CC(CN(CCN(CC(C)OCCO)CC(C)OCCO)CC(C)OCCO)OCCO", "note": "(stereo not given)", "Potency": "inactive"},
      {"smiles": "CC1CCc2nccnc21", "note": "(stereo not given)", "Potency": "inactive"},
      {"smiles": "O=C(O)CCCc1c[nH]c2ccccc12", "Potency": "inactive"},
      {"smiles": "CC(=O)NCCO", "Potency": "inactive"},
      {"smiles": "O=C1CC[C@@H](C(=O)O)N1", "Potency": "inactive"},
      {"smiles": "C/C(C=O)=C\\c1ccccc1", "Potency": "inactive"},
      {"smiles": "c1ccc2sc(SSc3nc4ccccc4s3)nc2c1", "Potency": "inactive"},
      {"smiles": "O=C1[C@@H]2[C@H]3CC[C@H](C3)[C@@H]2C(=O)N1CCCCN1CCN(c2ncccn2)CC1", "Potency": "inactive"},
      {"smiles": "CC(=O)C(C)=O", "Potency": "inactive"},
      {"smiles": "O=C(Oc1ccccc1)c1ccc2ccccc2c1O", "Potency": "inactive"},
      {"smiles": "COc1ccc(C2C(=O)c3ccccc3C2=O)cc1", "Potency": "inactive"},
      {"smiles": "COC(=O)CC(C(C)=O)C(=O)OC", "note": "(stereo not given)", "Potency": "inactive"},
      {"smiles": "CC(C)C(O)C(C)(C)CO", "note": "(stereo not given)", "Potency": "inactive"},
      {"smiles": "CCN(CC)CCNC(=O)c1cc(Cl)c(N)cc1OC", "Potency": "inactive"},
      {"smiles": "O=C(Nc1ccc(C(=O)O)c(O)c1)c1ccccc1", "Potency": "inactive"},
      {"smiles": "Cc1cn([C@H]2C[C@H](F)[C@@H](CO)O2)c(=O)[nH]c1=O", "Potency": "inactive"},
      {"smiles": "O=C(c1ccccc1)C1CCC1", "Potency": "inactive"},
      {"smiles": "C1=CCC2CC=CC2C1", "note": "(stereo not given)", "Potency": "inactive"},
      {"smiles": "Cc1cc([N+](=O)[O-])ccc1N", "Potency": "inactive"},
      {"smiles": "CC(C)C1CCC(C(=O)N[C@H](Cc2ccccc2)C(=O)O)CC1", "note": "(stereo not given in full)", "Potency": "inactive"},
      {"smiles": "C=C(C)C(=O)OCCC(F)(F)C(F)(F)C(F)(F)C(F)(F)C(F)(F)C(F)(F)F", "Potency": "inactive"},
      {"smiles": "CCCC(=O)OC(=O)CCC", "Potency": "inactive"},
      {"smiles": "CC(C)N=C=NC(C)C", "Potency": "inactive"},
      {"smiles": "O=C(O)c1cccc(Oc2ccccc2)c1", "Potency": "inactive"},
      {"smiles": "Cc1ccc(N(CC2=NCCN2)c2cccc(O)c2)cc1", "Potency": "inactive"},
      {"smiles": "O=c1[nH][nH]c(=O)c2cc([N+](=O)[O-])ccc12", "Potency": "inactive"},
      {"smiles": "O=C(C(=O)c1ccco1)c1ccco1", "Potency": "inactive"},
      {"smiles": "Oc1cccc2[nH]ccc12", "Potency": "inactive"}
    ]}
  ]
}
